Drawing on PubChem BioAssay (NCI), this text covers growth for nine molecules.

Among the test systems are SR leukemia; RPMI-8226 leukemia; OVCAR-8 ovarian; OVCAR-5 ovarian; OVCAR-4 ovarian; SK-OV-3 ovarian; IGROV1 ovarian; OVCAR-3 ovarian; HS 578T breast; T-47D breast; BT-549 breast; MDA-MB-435 melanoma; SW-620 colon; MCF7 breast; HCT-116 colon; KM12 colon; HCC-2998 colon; NCI/ADR-RES ovarian.
Common to all, as to assay: NCI-60 one-dose screen, 48 h (100 = growth as untreated, 0 = no growth, -100 = all killed)
Common to all, as to conditions: 10 µM unless noted

About 83,000 compounds went through this panel and 20% of them were active in at least one assay; those are over-represented in the sample as a whole.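 The endpoint reported here, percent growth, reads 100 for growth as untreated, 0 for no net growth and -100 for all cells dead.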 A number with no mark means an inactive call. Active and inactive are the calls of the source. The calls were made as follows: active = growth percent below 10; inactive = the rest.

For `COc1ccc2c(c1)c(-c1nc(-c3cn(C)c4ncccc34)cs1)cn2CCN`, the growth was 27.4% with SR leukemia; 75.8% in the assay on RPMI-8226 leukemia; 71.1% with OVCAR-8 ovarian; 78.1% with OVCAR-5 ovarian; 41.1% with OVCAR-4 ovarian; 94.9% with SK-OV-3 ovarian. The growth was 41.8% with IGROV1 ovarian; 88.8% in the assay with OVCAR-3 ovarian; 85.6% in the assay with HS 578T breast; -0.878% (active) in the assay on T-47D breast; 96.9% with BT-549 breast; 95.4% in the assay on MDA-MB-435 melanoma. Besides, the growth is 62.3% in the assay on SW-620 colon, 16.6% in the assay with MCF7 breast, 80.5% in the assay on HCT-116 colon and 45% in the assay on KM12 colon.

On to `CN(C)c1ccc(N)c2ccccc12`, for which the growth in the assay on SR leukemia was 55%; in the assay on RPMI-8226 leukemia it was 68.8%; with OVCAR-8 ovarian, 74.6%; with OVCAR-5 ovarian, 75.4%; with OVCAR-4 ovarian, 27.7%; with SK-OV-3 ovarian, 85.2%. The growth in the assay with IGROV1 ovarian was 65.1%; in the assay on OVCAR-3 ovarian, -15.6% (active); in the assay with T-47D breast it was 80.2%; in the assay with BT-549 breast, 80.4%; with MDA-MB-435 melanoma it was -91.3% (active); in the assay with MCF7 breast, -70.1% (active). The growth with HCT-116 colon was 6.65% (active); in the assay with KM12 colon, 62.7%.

For the molecule `COC(=O)C(Cc1ccccc1)n1cc(COc2nc(Cl)nc(Nc3ccc(Cl)cc3)n2)nn1` (centres undefined), the growth in the assay with SR leukemia was 66.8%; in the assay with RPMI-8226 leukemia, 72.7%; in the assay on OVCAR-8 ovarian it was 96.1%; with OVCAR-5 ovarian, 116%; in the assay with OVCAR-4 ovarian, 104%; in the assay with SK-OV-3 ovarian it was 106%. In addition, the growth with IGROV1 ovarian is 99%; in the assay with OVCAR-3 ovarian, 87.2%; with HS 578T breast, 81.6%; with T-47D breast, 78.9%; in the assay on MDA-MB-435 melanoma, 105%; in the assay on SW-620 colon it was 99.8%. For the same molecule, the growth is 78.1% in the assay with MCF7 breast, 100% in the assay with HCT-116 colon, 101% in the assay on HCC-2998 colon and 96.5% with KM12 colon.

For `CC1(C)C(=O)/C(=C\c2cccnc2)C[C@]2(C)[C@H]3CC[C@@H]4[C@@H](C(=O)/C=C/c5ccncc5)CC[C@@]4(C)[C@]3(C)CC[C@@H]12`, the growth is 5.46% (active) in the assay on SR leukemia; -7.22% (active) in the assay on RPMI-8226 leukemia; 19.5% in the assay on OVCAR-8 ovarian; 18.1% in the assay on OVCAR-5 ovarian; 18.9% in the assay with OVCAR-4 ovarian; 64.2% in the assay on SK-OV-3 ovarian. Besides, the growth in the assay with IGROV1 ovarian is -28.1% (active); with OVCAR-3 ovarian, -48.6% (active); with HS 578T breast it was 31.7%; with T-47D breast, 16.9%; in the assay with BT-549 breast, 8.03% (active); in the assay on MDA-MB-435 melanoma, -11.4% (active). Besides, the growth is 8.95% (active) with SW-620 colon, 26.2% in the assay on MCF7 breast, -86.9% (active) in the assay with HCT-116 colon and -20.9% (active) with KM12 colon.

Regarding `CCCC(=O)N1CCCCC1CC` (centres undefined), the growth in the assay with SR leukemia is 102%; in the assay with RPMI-8226 leukemia, 95.7%; with OVCAR-8 ovarian, 95.3%; with OVCAR-5 ovarian, 87.5%; with OVCAR-4 ovarian, 102%; with SK-OV-3 ovarian it was 111%. Moreover, the growth with IGROV1 ovarian is 120%; with OVCAR-3 ovarian, 105%; in the assay on NCI/ADR-RES ovarian, 115%; in the assay on T-47D breast, 110%; in the assay on BT-549 breast, 100%; with SW-620 colon it was 93.8%. For the same molecule, the growth with MCF7 breast was 103%; with HCT-116 colon, 116%; in the assay with HCC-2998 colon, 115%; with KM12 colon, 108%.

In the case of `Cc1ccccc1-c1nc(C(Cl)Cl)nc2cc(-c3ccccc3)nn12`, the growth in the assay on SR leukemia was 50.2%; in the assay on RPMI-8226 leukemia, 61.6%; with OVCAR-8 ovarian it was 86.9%; in the assay with OVCAR-5 ovarian, 96.4%; in the assay on OVCAR-4 ovarian, 77.5%; in the assay on IGROV1 ovarian, 59.9%. Besides, the growth was 28.3% with OVCAR-3 ovarian; 70% with HS 578T breast; 65.3% with NCI/ADR-RES ovarian; 40.1% with T-47D breast; 92.9% with BT-549 breast; 56.6% in the assay with MDA-MB-435 melanoma. In addition, the growth in the assay with SW-620 colon was 53.5%; in the assay on MCF7 breast, 64%; with HCT-116 colon it was 55%; in the assay on HCC-2998 colon it was 69.2%; with KM12 colon, 36.5%.

For the molecule `O=S(=O)(NCCNc1cc(-c2cn(-c3ccccc3)nc2-c2cccc(O)c2)ccn1)c1ccc(C(F)(F)F)cc1`, the growth in the assay on SR leukemia is -23.1% (active); with RPMI-8226 leukemia, 18.5%; with OVCAR-8 ovarian it was 48.3%; with OVCAR-5 ovarian it was 62.7%; with OVCAR-4 ovarian it was 39%; in the assay on SK-OV-3 ovarian it was 54%. The growth in the assay on IGROV1 ovarian was 43.3%; with OVCAR-3 ovarian, 49.2%; in the assay on HS 578T breast, 48.6%; in the assay with T-47D breast it was 18.3%; in the assay on BT-549 breast, 65.2%; in the assay on MDA-MB-435 melanoma, 42.4%. For the same molecule, the growth in the assay with SW-620 colon is 64.8%; with MCF7 breast, 25.9%; in the assay on HCT-116 colon it was 28.4%; in the assay with HCC-2998 colon, 8.21% (active); in the assay with KM12 colon, 46.5%.

Consider `C#CCn1c(C)cc(C)c(C#N)c1=O`, for which the growth is 101% in the assay on SR leukemia; 103% with RPMI-8226 leukemia; 103% with OVCAR-8 ovarian; 99.9% in the assay on OVCAR-5 ovarian; 105% in the assay with OVCAR-4 ovarian; 118% with SK-OV-3 ovarian. Besides, the growth with IGROV1 ovarian was 103%; with OVCAR-3 ovarian it was 112%; in the assay on HS 578T breast it was 103%; in the assay on T-47D breast, 101%; in the assay with BT-549 breast it was 98%; with MDA-MB-435 melanoma, 106%. For the same molecule, the growth with SW-620 colon was 104%; in the assay with MCF7 breast it was 91.5%; in the assay with HCT-116 colon, 103%; in the assay on KM12 colon it was 101%.

Regarding `COC1=C(Br)C(=O)C(OC)=C(Br)C1=O`, the growth was 42.7% with SR leukemia; 101% in the assay with RPMI-8226 leukemia; 105% in the assay on OVCAR-8 ovarian; 113% in the assay on OVCAR-5 ovarian; 96.8% in the assay on OVCAR-4 ovarian; 110% in the assay with SK-OV-3 ovarian. Besides, the growth was 111% with IGROV1 ovarian; 91% in the assay with OVCAR-3 ovarian; 104% with NCI/ADR-RES ovarian; 106% in the assay with T-47D breast; 95.9% with BT-549 breast; 105% in the assay with MDA-MB-435 melanoma. The growth in the assay on MCF7 breast is 83%; in the assay on HCT-116 colon, 90.1%; in the assay with HCC-2998 colon, 114%; with KM12 colon it was 101%.
